AmpC detergent: inhibitors of E. coli AmpC beta-lactamase with detergent; P00811; AmpC hydrolysis of nitrocefin, absorbance 480 nm, 0.01% Triton; Potency, µM (top dose mostly 114 µM), inactives show at the top dose activity change, negative = inhibition, most hits filed as inhibitors; 0.041% of 370,000 active;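 also: potency is read from the fitted curve at half-maximal effect; 0% = no-compound wells and -100% = no-enzyme wells; nearly all actives have a fitted effect of over 25% in size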
Target sequence (P00811 whole entry, looked up): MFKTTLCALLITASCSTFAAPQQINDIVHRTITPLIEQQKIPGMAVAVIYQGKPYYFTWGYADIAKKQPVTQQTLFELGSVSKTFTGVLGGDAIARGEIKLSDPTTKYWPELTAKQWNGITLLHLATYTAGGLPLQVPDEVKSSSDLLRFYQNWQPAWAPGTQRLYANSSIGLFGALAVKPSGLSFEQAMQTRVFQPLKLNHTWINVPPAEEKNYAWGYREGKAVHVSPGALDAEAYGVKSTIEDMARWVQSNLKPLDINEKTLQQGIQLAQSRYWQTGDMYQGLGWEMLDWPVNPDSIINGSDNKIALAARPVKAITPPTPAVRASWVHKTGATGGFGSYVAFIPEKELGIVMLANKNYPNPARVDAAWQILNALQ
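AmpC (5.3 nM in the dispensed reagent) in 20 mM phosphate pH 7.0 with 0.01% (detergent screen) or 0.0001% Triton X-100 was preincubated with compounds for 15 min at room temperature. Nitrocefin was then added from an 800 uM solution, and hydrolysis was followed at 480 nm.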
SARS PLpro yeast-1: SARS-CoV PLP inhibition in yeast. S. cerevisiae expressing SARS-CoV PLpro, growth rescue. Potency, µM (top dose mostly 32.9 µM), without a hit: top-dose activity, positive = growth rescue, actives largely listed as activators. 0.19% of 330,000 active; calls by dose curve; also: potency is read from the fitted curve at half-maximal effect; 0% is about no effect; nearly all actives have a fitted effect of over 55% in size
AmpC inh no detg: inhibitors of E. coli AmpC beta-lactamase without detergent; P00811; AmpC nitrocefin hydrolysis, absorbance 480 nm, 0.0001% Triton; Potency, µM (highest dose often 57.1 µM), without a hit: at the top dose activity change, negative = inhibition, usual class: inhibitors; 0.52% of 330,000 active; AID 485341;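 also: potency is read from the fitted curve at half-maximal effect; plate controls were no compound for no effect and no enzyme for full effect; nearly all actives have a fitted effect of over 20% in size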
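AmpC (5.3 nM in the dispensed reagent) in 20 mM phosphate pH 7.0 with 0.01% (detergent screen) or 0.0001% Triton X-100 was preincubated with compounds for 15 min at room temperature. Nitrocefin was then added from an 800 uM solution, and hydrolysis was followed at 480 nm.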
AMA1 RON2 block: disrupts binding of P. falciparum AMA1 to RON2; Potency, µM (titrated, usually from 58.2 µM), inactives show at the top dose activity change, negative = inhibition, usual class: inhibitors; 0.2% of 360,000 active; AlphaScreen AMA1-biotinylated RON2 peptide binding; AID 720542;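 also: potency is read from the fitted curve at half-maximal effect; 0% = vehicle wells and -100% = peptide control; nearly all actives have a fitted effect of over 45% in size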
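AMA1 (3D7) with his tag at 25 nM final met compounds first, then biotinylated RON2 peptide at 25 nM; detection used donor plus acceptor beads, 10 µg/mL apiece, read by AlphaScreen after 30 min at room temperature.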
NS1 inh: inhibitors of influenza NS1 protein function. Potency, µM (top dose mostly 46.1 µM), inactives show top-dose activity, positive = more growth. 0.4% of 270,000 active. AID 2326; calls by dose curve; also: potency is read from the fitted curve at half-maximal effect; actives are rising curves; nearly all actives have a fitted effect of over 50% in size
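Recovery from NS1-induced slow growth read by OD600 in budding yeast switched to galactose assay medium (pH 6.0, -URA) at 1:100 dilution. Compound 23 nl per well; the matching strain lacking NS1 serves as control.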
SARS PLpro yeast-2: Validates SARS-CoV PLpro inhibitor hits in yeast; shares compounds with SARS PLpro yeast-1; yeast expressing SARS-CoV PLpro, growth phenotype rescue; calls only; 19% of 1,000 active; AID 652038; call rule not given here
* = called active by the depositor; [ ] = dose if it differs, or a comment. An excerpt weighted towards active compounds, which were near 0.99% of everything screened. Unless noted, calls follow the shape of the dose curve; as a rule, active = well fitted curve in the direction sought with a large enough effect; inconclusive = small, poorly fitted or top-dose-only effect, or another doubt; inactive = no such curve, though single readings can be large; an effect the other way counts as inactive or inconclusive.

What do the screens show for `Cc1ccc(C)c(N2CCN(C(=O)C3CCCN(S(=O)(=O)c4c(C)[nH]c(=O)[nH]c4=O)C3)CC2)c1` (stereo not given)?
AmpC detergent: inconclusive; SARS PLpro yeast-1: 10µM*; AmpC inh no detg: 41%; AMA1 RON2 block: 7%; NS1 inh: -1%; SARS PLpro yeast-2: inactive

How did Cc1ccc(Cl)cc1N1CCN(C(=O)c2cc(S(=O)(=O)N3CCCC3)cn2C)CC1 do in these assays?
AmpC detergent: 19%

How did Cc1ccc(C(=O)Nc2nnc(S(=O)(=O)N(C)Cc3ccc(Cl)cc3)s2)cc1 do in these assays?
AmpC detergent: 23%

How did CC1CCC(NC(=O)c2cccc(S(=O)(=O)N3CCN(c4ccccc4)CC3)c2)CC1 (stereo not given) do in these assays?
AmpC detergent: -14%; SARS PLpro yeast-1: -2%; AmpC inh no detg: -10%; AMA1 RON2 block: -8%

What do the screens show for `CCC[n+]1c2ccccc2cc2ccccc21`?
AmpC detergent: inconclusive; SARS PLpro yeast-1: -2%; AmpC inh no detg: -22%; AMA1 RON2 block: -3%; NS1 inh: -44%

Results for CC1(C)S[C@@H]2[C@H](NC(=O)Cc3ccccc3)C(=O)N2[C@@H]1C(=O)O ?
NS1 inh: -8%

What do the screens show for `Cc1ccc2[nH]c(=O)c(C(c3nnnn3CC3CCCO3)N3CCOCC3)cc2c1` (stereo not given)?
AmpC detergent: -19%; SARS PLpro yeast-1: 4%; AmpC inh no detg: -20%; AMA1 RON2 block: 17%; NS1 inh: -2%

What do the screens show for `Cc1cccc(-n2c(O)c(C=Nc3ccccc3O)c3ccccc3c2=O)n1`?
AmpC detergent: 5%; SARS PLpro yeast-1: -2%; AmpC inh no detg: 69%; AMA1 RON2 block: inconclusive; NS1 inh: -21%

How did COc1cccc(C(=O)CSc2nnc(-c3cc(OC)c(OC)c(OC)c3)o2)c1 do in these assays?
AmpC detergent: inconclusive; SARS PLpro yeast-1: inconclusive; AmpC inh no detg: 144%; AMA1 RON2 block: -1%; NS1 inh: 1%; SARS PLpro yeast-2: inconclusive

Results for O=C(CN1C(=O)C2(SCC(=O)N2c2ccc(F)cc2)c2ccccc21)NCCc1ccccc1 (stereo not given) ?
AmpC detergent: 7%

What do the screens show for `C/C(=N\NC(=O)C1CC1)c1ccc(Cl)cc1`?
AmpC detergent: 0%; SARS PLpro yeast-1: 21%; AmpC inh no detg: -19%; AMA1 RON2 block: -7%; NS1 inh: 2%

Results for O=c1c2ccccc2ncn1CCCSc1ccc(Cl)cc1 ?
AmpC detergent: -9%; SARS PLpro yeast-1: -6%; AmpC inh no detg: -6%; AMA1 RON2 block: 0%; NS1 inh: -88%

How did Cc1ccc(-c2cc(C(=O)N(C)Cc3cnn(C)c3C)c3cc(Br)ccc3n2)cc1 do in these assays?
AmpC detergent: inconclusive; SARS PLpro yeast-1: -25%; AmpC inh no detg: 215%; AMA1 RON2 block: -1%; NS1 inh: -9%

How did O=[As](O)(O)c1ccc(Cc2ccc([As](=O)(O)O)cc2)cc1 do in these assays?
NS1 inh: -39%

What do the screens show for `COc1ccc(C2=C(C)C(N3CCC(C(=O)Nc4ccccc4F)CC3)=NS2(=O)=O)cc1`?
AmpC detergent: 2%

What do the screens show for `NC(=S)N/N=C/c1ccccc1OCc1cccc(Cl)c1`?
AmpC detergent: inconclusive; SARS PLpro yeast-1: 16µM*; AmpC inh no detg: -55%; AMA1 RON2 block: 0%; NS1 inh: 6%; SARS PLpro yeast-2: inconclusive

Results for COc1ccc(CCn2c(C)cc(C(=O)CCl)c2C)cc1OC ?
AmpC detergent: -18%; SARS PLpro yeast-1: 10µM*; AmpC inh no detg: -13%[11.4 µM]; AMA1 RON2 block: -11%; SARS PLpro yeast-2: active

How did CCCn1c(NC(=O)c2cccc(C)c2C)nc2ccccc21 do in these assays?
AmpC detergent: inconclusive; SARS PLpro yeast-1: inconclusive; AmpC inh no detg: -25%; AMA1 RON2 block: 88%; NS1 inh: -59%; SARS PLpro yeast-2: inactive

Results for Nc1ccccc1OCCOc1ccccc1N ?
AmpC detergent: -21%; SARS PLpro yeast-1: 1%; AmpC inh no detg: -13%; AMA1 RON2 block: -4%; NS1 inh: 6%

How did Cc1ccc(Cl)cc1NS(=O)(=O)c1ccc(N2CCCCS2(=O)=O)cc1 do in these assays?
AmpC detergent: -2%

Results for Oc1ccc(CN2CCN(c3ccccc3)CC2)c2cccnc12 ?
AmpC detergent: inconclusive; SARS PLpro yeast-1: 11µM*; AmpC inh no detg: -19%; AMA1 RON2 block: -1%; NS1 inh: 6%; SARS PLpro yeast-2: inactive

Results for C[C@@H]1CN([C@H](C)CO)C(=O)c2cc(NS(=O)(=O)c3cn(C)cn3)ccc2O[C@H]1CN(C)C(=O)Nc1ccccc1 ?
SARS PLpro yeast-1: inconclusive; AmpC inh no detg: -22%; AMA1 RON2 block: 8%; SARS PLpro yeast-2: inactive

What do the screens show for `COc1cccc(/C=N/NC(=O)c2cc(-c3cccn3C)n[nH]2)c1O`?
AmpC detergent: inconclusive; SARS PLpro yeast-1: 7.1µM*; AmpC inh no detg: -16%; AMA1 RON2 block: 14%; NS1 inh: 26%; SARS PLpro yeast-2: inconclusive

How did C/C(=N\NC(N)=S)c1ccc2c(c1)OCCO2 do in these assays?
AmpC detergent: -5%; SARS PLpro yeast-1: 2%; AmpC inh no detg: -25%; AMA1 RON2 block: 53%; NS1 inh: -5%

What do the screens show for `CSc1ncc(C(=O)Nc2cccc(Cl)c2C)c(-c2ccccc2)n1`?
AmpC detergent: 23%

What do the screens show for `COc1ccccc1OCC(O)Cn1c(Br)nc2c1c(=O)[nH]c(=O)n2C` (stereo not given)?
AmpC detergent: inconclusive; SARS PLpro yeast-1: 3%; AmpC inh no detg: 2%; AMA1 RON2 block: 6%; NS1 inh: 3%

Results for Cc1ccc(C(CC(=O)c2ccc(Cl)cc2)C(=O)O)cc1 (stereo not given) ?
AmpC detergent: -3%; SARS PLpro yeast-1: 0%; AmpC inh no detg: -16%; AMA1 RON2 block: 8%

Results for Cn1cc(/C=N/n2cnc3scc(-c4ccccc4)c3c2=O)c2ccccc21 ?
AmpC detergent: -7%; SARS PLpro yeast-1: inconclusive; AmpC inh no detg: -11%; AMA1 RON2 block: -6%; NS1 inh: 13%; SARS PLpro yeast-2: active

How did COc1ccc(N2CCN(C(CNC(=O)c3c(F)cccc3F)c3ccc4c(c3)OCO4)CC2)cc1 (stereo not given) do in these assays?
AmpC detergent: 5%

How did Cc1nn(CC(=O)NC2(C)CCS(=O)(=O)C2)c(C)c1S(=O)(=O)N(C)C (stereo not given) do in these assays?
SARS PLpro yeast-1: inconclusive; AmpC inh no detg: -42%; AMA1 RON2 block: -9%; SARS PLpro yeast-2: inactive

How did COc1ccc2oc(C)c(C(=O)c3ccccc3)c2c1 do in these assays?
AMA1 RON2 block: 7%

Results for O=C(C1CCCN(S(=O)(=O)c2cccc3nonc23)C1)N1CCN(c2ccccc2Cl)CC1 (stereo not given) ?
AmpC detergent: 6%; SARS PLpro yeast-1: -37%; AmpC inh no detg: 33%; AMA1 RON2 block: -25%; NS1 inh: inconclusive
